In PMC4336329 (PLoS ONE, 2015):
Among all 310,000 compounds or so, about 14,000 (4.5%) showed an effect of 50% or more. Effects have a minus sign here. The full list was thinned out, with strong results kept by preference.

Biological target: human ether-à-go-go-related gene (hERG) potassium channel (human, UniProt Q12809)
Experiment: primary screen, population patch clamp on CHO cells stably expressing hERG; higher = less effect of the substance
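Note: peak tail current of the secondary pulse compared with the same well before compound.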

Sequence of human ether-à-go-go-related gene (hERG) potassium channel (Q12809 whole entry, looked up): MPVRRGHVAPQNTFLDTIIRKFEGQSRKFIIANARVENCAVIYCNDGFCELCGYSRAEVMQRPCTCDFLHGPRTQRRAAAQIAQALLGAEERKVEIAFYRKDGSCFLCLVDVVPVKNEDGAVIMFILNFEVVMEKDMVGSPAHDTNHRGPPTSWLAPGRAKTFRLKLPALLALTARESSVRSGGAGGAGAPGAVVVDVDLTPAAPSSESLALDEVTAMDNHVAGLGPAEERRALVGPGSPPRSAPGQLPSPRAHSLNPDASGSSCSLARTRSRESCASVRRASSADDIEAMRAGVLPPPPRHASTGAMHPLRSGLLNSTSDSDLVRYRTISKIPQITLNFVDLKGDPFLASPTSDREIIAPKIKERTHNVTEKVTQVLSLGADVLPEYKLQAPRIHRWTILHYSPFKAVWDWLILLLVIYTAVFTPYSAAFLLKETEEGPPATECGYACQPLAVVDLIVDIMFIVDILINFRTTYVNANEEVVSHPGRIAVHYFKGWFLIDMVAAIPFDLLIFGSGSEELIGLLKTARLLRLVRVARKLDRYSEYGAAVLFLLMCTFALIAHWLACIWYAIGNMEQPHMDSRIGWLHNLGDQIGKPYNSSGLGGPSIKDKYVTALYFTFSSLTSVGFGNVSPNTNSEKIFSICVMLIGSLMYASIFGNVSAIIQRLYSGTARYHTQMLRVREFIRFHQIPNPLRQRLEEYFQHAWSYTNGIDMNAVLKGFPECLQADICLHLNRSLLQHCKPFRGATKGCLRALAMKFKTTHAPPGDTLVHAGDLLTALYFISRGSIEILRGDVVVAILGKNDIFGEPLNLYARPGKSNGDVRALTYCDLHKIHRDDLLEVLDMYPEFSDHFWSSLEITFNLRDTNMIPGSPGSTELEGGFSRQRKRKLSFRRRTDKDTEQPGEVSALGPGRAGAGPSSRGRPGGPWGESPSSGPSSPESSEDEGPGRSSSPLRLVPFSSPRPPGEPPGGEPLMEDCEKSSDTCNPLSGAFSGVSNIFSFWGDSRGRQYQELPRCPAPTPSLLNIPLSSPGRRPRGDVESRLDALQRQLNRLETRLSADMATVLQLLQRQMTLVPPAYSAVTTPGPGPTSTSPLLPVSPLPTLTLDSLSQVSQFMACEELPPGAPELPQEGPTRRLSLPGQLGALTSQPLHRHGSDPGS

SMILES | hERG current change (%, negative = inhibition) at 10uM [%]
CNc1ncc(C(=O)c2ccccc2)s1 | -1.56
O=C(Nc1nnc(SCc2ccc(F)cc2)s1)C1Cc2ccccc2CN1C(=O)c1ccco1 (stereo not shown) | -6.55
O=C(NCC1CCN(c2ccc(S(=O)(=O)N3CCOCC3)cc2)CC1)c1cccc(Cl)c1 | -12.4
CCOC(=O)N1CCN(c2c(NC3CCN(Cc4ccccc4)CC3)c(=O)c2=O)CC1 | 7.18
COc1ccc(CCNC(=O)c2nc3ncccn3n2)cc1OC | 18.6
COCCN(C(=O)C1CC(=O)N(Cc2ccccc2)C1)c1nc(-c2ccc([N+](=O)[O-])cc2)cs1 (stereo not shown) | -29.7
CC1CCc2c(sc(NC(=O)COC(=O)c3ccccc3NCc3ccco3)c2C#N)C1 (stereo not shown) | 7.34
CCN(CC(=O)NCc1ccc(Cl)cc1)C(=O)c1cc(OC)cc(OC)c1 | -48.4
O=C(OC1CCCCC1=O)c1ccc(S(=O)(=O)Nc2ccccc2)cc1 (stereo not shown) | 0.644
Cc1ccc(NC(=S)NCc2ccccc2Cl)c(C)c1 | 2.81
Cc1c(Cl)c([N+](=O)[O-])nn1CCCC(=O)Nc1cccc(Cl)c1 | -51.7
C[C@H](CCC(=O)O)[C@H]1CC[C@H]2[C@@H]3[C@H](O)C[C@@H]4C[C@H](O)CC[C@]4(C)[C@H]3CC[C@]12C | 13.8
Cc1ccccc1CN(c1ccc(C(=O)NCc2ccccn2)cc1)S(C)(=O)=O | -35.4
COc1cc(C=O)ccc1OS(=O)(=O)c1ccccc1[N+](=O)[O-] | 4.1
COc1ccc(S(=O)(=O)N2CCOCC2)cc1NC(=O)COC(=O)C1CCC1 | -6.23
CCCCn1c(N)c(N(CCOC)C(=O)c2cc(S(=O)(=O)N3CCOCC3)ccc2F)c(=O)[nH]c1=O | 16.1
N#Cc1ccccc1NC(=S)NC(=O)c1cccnc1 | 13.7
CNC(=O)c1ccccc1NC(=O)C1CC(=O)N(c2ccc(OC)cc2)C1 (stereo not shown) | -12.3
CN(Cc1ccc(F)cc1)C(=O)c1cccc(S(=O)(=O)N2CCN(c3ccccc3)CC2)c1 | -19.9
O=C(c1ccc([N+](=O)[O-])cc1)N1CCSC1c1ccccc1Cl (stereo not shown) | 7.77
O=C(c1ccc(CS(=O)Cc2ccc(Cl)cc2)o1)N1CCN(c2cccc(Cl)c2)CC1 (stereo not shown) | -52.7
CC(C)(CC(=O)O)CC(=O)N1CCCN(c2nccc(C(F)(F)F)n2)CC1 | 17.8
COc1cccc(N/C(=N/C(=S)Nc2ccc(C)cc2C)Nc2nc(C)cc(C)n2)c1 | 0.704

SMILES | hERG current change (%, negative = inhibition) at 10uM [%]
Cc1cccn2c(=O)nc(SCC(=O)N3CCCC3)nc12 | -22.6
COc1ccc2oc(=O)c(C(=O)N3CCCc4ccccc43)cc2c1 | -63.1
Cc1cc(C)n2nc(C(=O)OCC(=O)Nc3ccc4c(c3)OCCO4)nc2n1 | 3.56
O=C(CN1CCN(Cc2ccccc2)CC1)Nc1ccc([N+](=O)[O-])cc1C(=O)Nc1ccccc1F | -77.5
CCN(C(=O)CSc1nc2ccccc2c(=O)n1C(C)COC)C1CCS(=O)(=O)C1 (stereo not shown) | -22.8
CN(CC(=O)Nc1ccc(Cl)cc1)C(=O)CNC(=O)Cc1cccc2ccccc12 | 20.1
CCCn1c(N)c(N(CCOC)C(=O)c2ccc(N(C)S(=O)(=O)c3ccc(C)cc3)cc2)c(=O)[nH]c1=O | 7.32
CN1CCN(Cc2cccc(Oc3ccccc3)c2)CC1 | -28.2
COc1ccc(-c2cc(=NC(CC(C)C)C(=O)O)c3cc(C)ccc3o2)cc1 (stereo not shown) | -56.5
CC(O)CNc1nc2ccccc2n1-c1ncnc2sc3c(c12)CCC3 (stereo not shown) | -55.5
CCOC(=O)c1cnc(COc2ccccc2Cl)[nH]c1=O | 16
O=[N+]([O-])c1ccc(NCc2ccncc2)cc1 | -3.55
CCc1ccc(OC)c(S(=O)(=O)Nc2ccccc2C)c1 | 3.86
CCCOc1ccc(C(=O)N2CCN(Cc3ccc4c(c3)OCO4)CC2)cc1 | -67.7
O=C(O)c1ccc2ccccc2c1O.OCc1cc(C(O)CNCCCCCCOCCCCc2ccccc2)ccc1O (stereo not shown) | -45.5
Cc1cc(N2CCCCC2)nc2ccccc12 | -9.74
COCCNC(=O)COc1ccc(N(C)S(=O)(=O)c2ccc3ccccc3c2)cc1 | -62
CN(C)CC(O)COC(c1ccccc1)c1ccccc1 (stereo not shown) | -51.6
Cc1ccc(CN2CCN(CCC(C)C)C(CCO)C2)s1 (stereo not shown) | -29.5
CC(C)=CCN1CCN(Cc2ccc(C)s2)CC1CCO (stereo not shown) | -16.1
CNC(=O)CSc1nnc(-c2cccnc2)n1-c1ccc(C)cc1 | 13.6
Cc1ccc(-c2cn(-c3ccc(OC(F)F)cc3)c3[n+]2CCCCC3)cc1.[Br-] | -61.6
O=C(C1=C(O)C(=O)N(CC2CCCO2)C1c1ccc(Cl)cc1)c1ccco1 (stereo not shown) | 12.3

SMILES | hERG current change (%, negative = inhibition) at 10uM [%]
CC(=O)N/C(=C/c1ccc2c(c1)OCO2)C(=O)O | -2.32
CCOC(=O)c1c(S(=O)(=O)NCc2cccs2)c(C)n(C)c1C | -12.1
CN1CCC(Oc2ccc(Sc3ccccc3)cc2)CC1.Cl | -67
CCOC(=O)C1(Cc2cccc(OC)c2)CCN(Cc2ccc3c(c2)OCCO3)CC1 | -38
CN(Cc1ccco1)C(=O)C1CCCN(c2ncnc3c2nc2n3CCCCC2)C1 (stereo not shown) | 5.57
COc1ccc(/C=C(/NC(=O)c2ccco2)C(=O)NCCc2ccccc2)cc1 | -52.6
CCOC(=O)c1c(-c2ccc(-c3ccccc3)cc2)csc1NC(=O)CCN1CCOCC1 | 13.8
O=C(NC(=S)Nc1cc(S(=O)(=O)N2CCOCC2)ccc1N1CCOCC1)c1ccco1 | -39.4
Cc1ccc(Cl)cc1N1CCN(Cc2nnnn2C2CCCCC2)CC1 | 7.78
Cc1cc(NC(=O)CSc2nnc(-c3ccncc3)n2C)n(-c2ccccc2)n1 | -21.9
COc1ccccc1Oc1ccc(S(=O)(=O)N2CCN(C)CC2)cc1 | -1.98
CCn1c(SCC(=O)NCCc2ccccc2)nnc1-c1cccs1 | -27.6
COc1ccc(C)cc1S(=O)(=O)N(C)CC(=O)N1CCC(C)CC1 | 22.8
Cc1ccc(N2C(=O)CC(Nc3cccc4ccccc34)C2=O)cc1 (stereo not shown) | 27.6
CCCCc1cc(=O)oc2cc(OCC(=O)N3CCc4ccccc43)ccc12 | 6.81
COc1ccc(CC(=O)NNC(=O)COc2ccc(Cl)cc2C)cc1S(=O)(=O)N1CCOCC1 | -36.1
COc1ccc(CNCC(O)(c2ccc(Cl)cc2)c2ccc(Cl)cc2)cc1 | -12
CCCCCCN=C(C)c1ccccc1O | 20.2
Cc1ccccc1-n1cnc2cc(NCc3cccs3)ccc21 | -31
c1ccc(N2CCN(c3nc4cc5c(cc4s3)OCO5)CC2)cc1 | -11.2
O=C(/C=C/c1ccccc1)N/C(=C/c1ccccc1)C(=O)N1CCOCC1 | -58.8
